# Values without a mark were called inactive. Active and inactive are the calls of the source. Unless noted, the call rests on the fitted dose curve.
# Target: KiSS-1 receptor (Homo sapiens) (UniProt Q969F8)
# Assay: Human kisspeptin (KISS1R) small molecule agonists, calcium flux assay in KISS1R-HEK293 cells (AID 1920064; active means well fitted activation curve with a large enough effect in the repeat runs)
# Conditions: KISS1R-HEK293, calcium flux fluorescence, agonist; series mostly up to 76.8 µM; activation: at the top concentration
# How it was run: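 HEK293 cells stably expressing human KISS1R were plated 18 h at 37 °C, loaded with calcium dye for 1 h at 37 °C, then given compound by pin tool. Fluorescence (Ex/Em 480/540) was read kinetically for 3 min.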
# On the % scale 0 is the no-effect control and ±100 the full control effect.
# Chain of KiSS-1 receptor (Homo sapiens) (Q969F8 whole entry, looked up): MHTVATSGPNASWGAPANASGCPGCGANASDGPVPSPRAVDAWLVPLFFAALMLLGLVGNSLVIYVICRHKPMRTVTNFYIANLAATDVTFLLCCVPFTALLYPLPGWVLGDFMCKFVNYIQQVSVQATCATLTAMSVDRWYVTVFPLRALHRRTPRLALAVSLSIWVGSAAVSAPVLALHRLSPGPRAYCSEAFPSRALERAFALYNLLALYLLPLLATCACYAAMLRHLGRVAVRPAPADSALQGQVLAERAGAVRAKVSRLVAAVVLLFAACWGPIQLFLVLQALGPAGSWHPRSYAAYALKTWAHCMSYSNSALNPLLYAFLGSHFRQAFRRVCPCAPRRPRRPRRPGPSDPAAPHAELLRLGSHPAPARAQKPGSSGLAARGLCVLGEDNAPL
SMILES,activation,Potency
CC(C)=CC(C)(C)C,0.675%,–
CCCC/C=C/CCCCO,0.171%,–
C[C@H](CS)C(=O)N1CCC[C@H]1C(=O)O,0.0004% [at 35.3 µM],–
C/C=C1\[C@H]2C=C(C)C[C@]1(N)c1ccc(=O)[nH]c1C2,-0.32% [at 35.3 µM],–
C[C@@H]1C[C@H]2O[C@@]3(O[C@@H]2C(C)(C)O)[C@H](O)[C@@]2(C)[C@@H]4CC[C@H]5C(C)(C)[C@@H](O[C@@H]6OC[C@@H](O)[C@H](O)[C@H]6O)CC[C@@]56C[C@@]46CC[C@]2(C)[C@@H]13,1.63% [at 35.3 µM],–
CCCCCC(C)OC(=O)COc1ccc(Cl)c2cccnc12 (stereo not given),-0.493%,–
Cc1ccccc1N=Nc1ccc(N=Nc2c(O)ccc3ccccc23)c(C)c1,0.227% [at 35.3 µM],–
Brc1c(NC2=NCCN2)ccc2nccnc12,-1.38% [at 35.3 µM],–
CC1CN(c2ccccc2)NC1=O (stereo not given),-1.36%,–
O=C(NCC(O)CO)c1c(I)c(C(=O)NCC(O)CO)c(I)c(N(CCO)C(=O)CO)c1I (stereo not given),-0.925% [at 35.3 µM],–
O=[N+]([O-])c1ccc2ncccc2c1,2.93%,–
Oc1ccc(C2(c3ccc(O)c(C4CCCCC4)c3)CCCCC2)cc1C1CCCCC1,0.338%,–
Cc1cc(-c2ccc(N=Nc3cc(S(=O)(=O)O)c4ccccc4c3N)c(C)c2)ccc1N=Nc1cc(S(=O)(=O)O)c2ccccc2c1N,0.739%,–
CCN(CC)CC,0.145%,–
CO,-0.375%,–
O=C(c1ccccc1)c1ccc(O)cc1O,–,inactive
COC(=O)/C=C/C(C)=C\C=C\C(C)=C\C=C\C=C(C)\C=C\C=C(C)\C=C\C(=O)O,-2.23%,–
C[C@H]1[C@H](NC(=O)/C(=N/OC(C)(C)C(=O)O)c2csc(N)n2)C(=O)N1S(=O)(=O)O (stereo in doubt),-0.452% [at 35.3 µM],–
Oc1ccc2ccccc2c1,–,inactive
CCOC(=O)c1ccc(C2CCC(NC[C@H](O)COc3ccc(O)c(NS(C)(=O)=O)c3)CC2)cc1 (stereo not given in full),-0.826%,–

SMILES,activation,Potency
CCOC(=O)[C@@H](C)Oc1ccc(Oc2nc3ccc(Cl)cc3o2)cc1,12.6%,–
COC(C(=O)O)c1ccccc1 (stereo not given),2.64%,–
CS(=O)(=O)Nc1ccc([N+](=O)[O-])cc1Oc1ccccc1,–,inactive
CN(C)CC/C=C1\c2ccccc2COc2ccccc21,1.42% [at 35.3 µM],–
O=C(O)Cc1cc(I)c(Oc2ccc(O)c(I)c2)c(I)c1,-1.95%,–
Cn1c(N)nc2nc[nH]c2c1=O,6.08%,–
Cc1c(Nc2ncccc2C(=O)O)cccc1C(F)(F)F,0.513% [at 35.3 µM],–
O=C(CS(=O)Cc1ccco1)NC/C=C\COc1cc(CN2CCCCC2)ccn1 (stereo not given),11.5% [at 35.3 µM],–
O=P(c1ccccc1)(c1ccccc1)c1ccccc1,2.52%,–
Oc1ccc(N=Nc2ccccc2)cc1,0.757%,–
O=S(c1cc(Cl)cc(Cl)c1O)c1cc(Cl)cc(Cl)c1O,-1.38% [at 35.3 µM],–
CN(CCCN1c2ccccc2CCc2ccccc21)CC(=O)c1ccc(Cl)cc1,-0.641% [at 35.3 µM],–
CC(C(=O)O)c1ccc2c(c1)[nH]c1ccc(Cl)cc12 (stereo not given),-0.189% [at 35.3 µM],–
c1ccc2sc(SSc3nc4ccccc4s3)nc2c1,4.25% [at 15.8 µM],–
C=C/C=C/C=C/CCCCC,1.28% [at 15.8 µM],–
CCCCCCOC(=O)c1ccccc1,-3.29%,–
O=C1CCc2ccc(OCCCCN3CCN(c4cccc(Cl)c4Cl)CC3)cc2N1,1.94% [at 35.3 µM],–
O=C(O)CCCCCCCCCCCBr,10.3%,–
CC(=O)OCC=C(C)C,1.85% [at 35.3 µM],–
NC1=NCC2c3ccccc3Cc3ccccc3N12 (stereo not given),-0.738% [at 35.3 µM],–

# System: not listed separately
# Assay: G protein-coupled receptor (GPCR) small molecule agonists, calcium flux assay: HEK293 wild type cell line counter screen (AID 1920065)
# Conditions: HEK293 WT calcium flux, fluorescence, agonist mode; series mostly up to 57.6 µM; activation: at the top concentration
# How it was run: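 Cells were plated and cultured 18 h at 37 C/5% CO2, then loaded with calcium dye for 1 h at 37 C. Compounds in DMSO were pin-transferred in agonist mode, and fluorescence (Ex/Em 480/540) was read kinetically for 3 min at 1 s intervals.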
SMILES,activation,Potency
CC(C)=CC(C)(C)C,0.176%,–
CCCC/C=C/CCCCO,1.75%,–
C[C@H](CS)C(=O)N1CCC[C@H]1C(=O)O,-0.933% [at 26.5 µM],–
C/C=C1\[C@H]2C=C(C)C[C@]1(N)c1ccc(=O)[nH]c1C2,0.965% [at 26.5 µM],–
C[C@@H]1C[C@H]2O[C@@]3(O[C@@H]2C(C)(C)O)[C@H](O)[C@@]2(C)[C@@H]4CC[C@H]5C(C)(C)[C@@H](O[C@@H]6OC[C@@H](O)[C@H](O)[C@H]6O)CC[C@@]56C[C@@]46CC[C@]2(C)[C@@H]13,0.372% [at 26.5 µM],–
CCCCCC(C)OC(=O)COc1ccc(Cl)c2cccnc12 (stereo not given),-0.0332%,–
Cc1ccccc1N=Nc1ccc(N=Nc2c(O)ccc3ccccc23)c(C)c1,-0.615% [at 26.5 µM],–
Brc1c(NC2=NCCN2)ccc2nccnc12,-1.43% [at 26.5 µM],–
CC1CN(c2ccccc2)NC1=O (stereo not given),-1.77%,–
O=C(NCC(O)CO)c1c(I)c(C(=O)NCC(O)CO)c(I)c(N(CCO)C(=O)CO)c1I (stereo not given),-0.163% [at 26.5 µM],–
O=[N+]([O-])c1ccc2ncccc2c1,-1.21%,–
Oc1ccc(C2(c3ccc(O)c(C4CCCCC4)c3)CCCCC2)cc1C1CCCCC1,0.0064%,–
Cc1cc(-c2ccc(N=Nc3cc(S(=O)(=O)O)c4ccccc4c3N)c(C)c2)ccc1N=Nc1cc(S(=O)(=O)O)c2ccccc2c1N,0.692%,–
CCN(CC)CC,1.52%,–
CO,0.584%,–
O=C(c1ccccc1)c1ccc(O)cc1O,–,inactive
COC(=O)/C=C/C(C)=C\C=C\C(C)=C\C=C\C=C(C)\C=C\C=C(C)\C=C\C(=O)O,-0.172%,–
C[C@H]1[C@H](NC(=O)/C(=N/OC(C)(C)C(=O)O)c2csc(N)n2)C(=O)N1S(=O)(=O)O (stereo in doubt),0.38% [at 26.5 µM],–
Oc1ccc2ccccc2c1,–,inactive
CCOC(=O)c1ccc(C2CCC(NC[C@H](O)COc3ccc(O)c(NS(C)(=O)=O)c3)CC2)cc1 (stereo not given in full),2.08%,–

SMILES,activation,Potency
CCOC(=O)[C@@H](C)Oc1ccc(Oc2nc3ccc(Cl)cc3o2)cc1,-0.0056%,–
COC(C(=O)O)c1ccccc1 (stereo not given),-0.904%,–
CS(=O)(=O)Nc1ccc([N+](=O)[O-])cc1Oc1ccccc1,–,inactive
CN(C)CC/C=C1\c2ccccc2COc2ccccc21,0.651% [at 26.5 µM],–
O=C(O)Cc1cc(I)c(Oc2ccc(O)c(I)c2)c(I)c1,0.48%,–
Cn1c(N)nc2nc[nH]c2c1=O,0.0811%,–
Cc1c(Nc2ncccc2C(=O)O)cccc1C(F)(F)F,-1.2% [at 26.5 µM],–
O=C(CS(=O)Cc1ccco1)NC/C=C\COc1cc(CN2CCCCC2)ccn1 (stereo not given),-0.13% [at 26.5 µM],–
O=P(c1ccccc1)(c1ccccc1)c1ccccc1,-1.46%,–
Oc1ccc(N=Nc2ccccc2)cc1,-1.97%,–
O=S(c1cc(Cl)cc(Cl)c1O)c1cc(Cl)cc(Cl)c1O,-0.29% [at 26.5 µM],–
CN(CCCN1c2ccccc2CCc2ccccc21)CC(=O)c1ccc(Cl)cc1,0.766% [at 26.5 µM],–
CC(C(=O)O)c1ccc2c(c1)[nH]c1ccc(Cl)cc12 (stereo not given),-0.0225% [at 26.5 µM],–
c1ccc2sc(SSc3nc4ccccc4s3)nc2c1,0.255% [at 11.8 µM],–
C=C/C=C/C=C/CCCCC,0.367% [at 11.8 µM],–
CCCCCCOC(=O)c1ccccc1,-0.454%,–
O=C1CCc2ccc(OCCCCN3CCN(c4cccc(Cl)c4Cl)CC3)cc2N1,-1.14% [at 26.5 µM],–
O=C(O)CCCCCCCCCCCBr,-0.392%,–
CC(=O)OCC=C(C)C,-0.0196% [at 26.5 µM],–
NC1=NCC2c3ccccc3Cc3ccccc3N12 (stereo not given),-0.248% [at 26.5 µM],–
